The values below come from publication PMC5540273 (PLoS ONE, 2017).
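Also: KINOMEscan kinase panel screen.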

For the first assay, the system named is PIK3C2B. The following applies: concentration: 1 μM, replicates: in singlicate; n = 1.
Turning to `CCC(CC)(CC)n1cnc2c(N)ncnc21` [SKF-97620], the “%Inh” value was determined as 0%.
Still for that read-out and setting: the result for `Cc1ccc(NC(=O)c2cccc(C#N)c2)cc1-c1ccc(C(=O)Nc2ccncc2)cc1` [GSK1398463] reads 5%; that for `CSc1nn2c(=O)cc(N3CCOCC3)nc2n1Cc1cccc(Cl)c1Cl` [GSK2347225], 80%; that for `FC(F)(F)c1cc(Nc2nccc(-c3c(-c4ccc(Cl)cc4)nn4ncccc34)n2)ccc1Cl` [GW829351], 0%.
Still for that read-out and setting: then `CC(=O)Nc1n[nH]c2ncc(-c3ccccc3)cc12` [SB-548492], with 3%.
For the molecule `O=C(Nc1n[nH]c2nc(-c3ccco3)c(Br)cc12)c1ccc(CN2CCCC2)cc1.O=C(O)[C@H](O)[C@@H](O)C(=O)O` [SB-742352], the “%Inh” value was 0%.
Still for that read-out and setting: the result for `O=C(NCCCN1CCCC1=O)c1cnc(NCc2cc(Cl)ccc2Cl)nc1NC1CCNCC1` reads 0%; that for `Nc1nccc2scc(-c3ccc4c(c3)CCN4C(=O)Cc3cc(F)ccc3F)c12` [GSK2587663], 0%.
The same measure, in the same setting: the result for `CN1CCC(n2cnc(-c3ccc(F)cc3)c2-c2ccnc(NC3CCNCC3)n2)CC1` [SB-229482] reads 0%; that for `Oc1ccc2ncnc(Nc3ccc(OCc4ccccc4)cc3)c2c1` [GI262866], 0%; that for `COc1ccc(NC(=O)c2ccc(-c3cc(-c4nnc(C)o4)ccc3C)cc2)cc1` [GW595885], 0%.
The same measure, in the same setting: the result for `CC(C)N1CCC(n2cnc(-c3ccc(F)cc3)c2-c2ccnc(N)n2)CC1` [SB-223132] reads 0%.
For the molecule `COc1ccc(Nc2nccc(N3CCC(NC(=O)Nc4ccc5c(c4)OCO5)C3)n2)cc1` (stereo not shown) [GSK1379745], the “%Inh” value is given as 9%.
Still for that read-out and setting: the result for `COC(=O)c1cccc(NC(=O)NCCNc2ccnc(Nc3ccc(F)cc3)n2)c1` [GSK1379883] reads 4%; that for `COc1cc2c(Nc3cccc(NC(=O)c4ccccc4)c3)ncnc2cc1OCCCN1CCOCC1` [GSK223810], 0%; that for `O=C(Nc1ccccc1)Nc1ccc(Oc2ccc3nccn3n2)cc1`, 0%.
Still for that read-out and setting: then `Nc1nc(-c2ccccn2)c(-c2ccnc3ccccc23)s1` [GW548057], with 0%.
On the same count and under the same terms, then `Cc1ccc(O)cc1Nc1cc(C(F)(F)F)nc2ccc(-c3ccncc3)cc12` [GW630823], with 0%; and `Fc1cccc(COc2ccc(Nc3ncnc4sc(-c5ccc[nH]5)cc34)cc2Cl)c1` [GW707818], with 0%; and `Fc1cccc(COc2ccc(Nc3ncnc4cc[nH]c34)cc2Cl)c1`, with 32%.
In the case of `Nc1nc(-c2ccc3c(N)n[nH]c3c2)cc(N2CCC[C@@H](C(=O)Nc3ccccc3)C2)n1.O=C(O)C(F)(F)F.O=C(O)C(F)(F)F` [GSK2288359], the “%Inh” value is reported as 1%.
In the case of `O=C(CCO)NCCn1ccc2ncnc(Nc3ccc(Oc4cccc(C(F)(F)F)c4)c(Cl)c3)c21`, the “%Inh” value is 0%.
Consider `CNc1nccc(-c2c(-c3ccc(F)cc3)ncn2CCCN2CCOCC2)n1` [SB-222516], for which the “%Inh” value is recorded as 0%.
On the same count and under the same terms, then `Cc1ccc(C)c(NC(=O)NCCNc2ccnc(Nc3ccc(F)cc3)n2)c1` [GSK1379878], with 0%; and `CC(C)(C)c1ccc(-n2cnc3c(N)ncnc32)cc1` [SKF-97263], with 100%; and `CS(=O)(=O)CCNCc1nc(-c2ccc3ncnc(Nc4ccc(OCc5cccc(F)c5)c(Cl)c4)c3c2)cs1.Cl` [GW583340], with 37%.
On the same count and under the same terms, then `CCCc1ccc(S(=O)(=O)NC2CCN(c3ccnc(Nc4ccc(OC)cc4)n3)C2)cc1` (stereo not shown) [GSK1379737], with 0%.
On the same count and under the same terms, then `FC(F)(F)c1ccc(-c2nn3ncccc3c2-c2ccnc(Nc3cccc(C(F)(F)F)c3)n2)cc1` [GW828205], with 0%; and `Cc1cccc(-c2nc(Nc3ccc4[nH]nnc4c3)c3ccccc3n2)n1` [GW867587], with 0%; and `O=C(Nc1ccccc1F)NC1CCN(c2ccnc(Nc3ccc(F)cc3)n2)C1` (stereo not shown) [GSK1379722], with 0%.
Turning to `COc1ccc(NC(=O)Nc2ccc(C)c(-c3ccc(C(=O)Nc4ccncc4)cc3)c2)cc1` [GSK1398475], the “%Inh” value is 0%.
In the case of `Clc1ccc(-c2cc(-c3c[nH]nc3-c3ccccn3)ccn2)cc1` [GW681251], the “%Inh” value is 0%.
Turning to `Clc1cc(Nc2ncnc3cc[nH]c23)ccc1OCc1ccccn1`, the “%Inh” value turned out to be 15%.
The same measure, in the same setting: then `CNc1nccc(-c2c(-c3ccc(F)cc3)ncn2C2CCN(C)CC2)n1` [SB-222903], with 0%; and `c1ccc(-c2ccc3c(-c4ccnc(Nc5ccc6c(c5)OCCO6)n4)cnn3n2)cc1` [GW818941], with 0%.

A further assay has as its system PIK3C2G. The following applies: concentration: 1 μM, replicates: in singlicate; n = 1.
As to `CCC(CC)(CC)n1cnc2c(N)ncnc21` [SKF-97620], the “%Inh” value is 9%.
On the same count and under the same terms, then `Cc1ccc(NC(=O)c2cccc(C#N)c2)cc1-c1ccc(C(=O)Nc2ccncc2)cc1` [GSK1398463], with 4%; and `CSc1nn2c(=O)cc(N3CCOCC3)nc2n1Cc1cccc(Cl)c1Cl` [GSK2347225], with 33%; and `FC(F)(F)c1cc(Nc2nccc(-c3c(-c4ccc(Cl)cc4)nn4ncccc34)n2)ccc1Cl` [GW829351], with 0%.
As for `CC(=O)Nc1n[nH]c2ncc(-c3ccccc3)cc12` [SB-548492], the “%Inh” value stood at 23%.
The same measure, in the same setting: the result for `O=C(Nc1n[nH]c2nc(-c3ccco3)c(Br)cc12)c1ccc(CN2CCCC2)cc1.O=C(O)[C@H](O)[C@@H](O)C(=O)O` [SB-742352] reads 0%; that for `O=C(NCCCN1CCCC1=O)c1cnc(NCc2cc(Cl)ccc2Cl)nc1NC1CCNCC1`, 0%.
Regarding `Nc1nccc2scc(-c3ccc4c(c3)CCN4C(=O)Cc3cc(F)ccc3F)c12` [GSK2587663], the “%Inh” value amounted to 0%.
Same read-out and setting: the result for `CN1CCC(n2cnc(-c3ccc(F)cc3)c2-c2ccnc(NC3CCNCC3)n2)CC1` [SB-229482] reads 0%; that for `Oc1ccc2ncnc(Nc3ccc(OCc4ccccc4)cc3)c2c1` [GI262866], 0%.
The same measure, in the same setting: the result for `COc1ccc(NC(=O)c2ccc(-c3cc(-c4nnc(C)o4)ccc3C)cc2)cc1` [GW595885] reads 0%.
Take `CC(C)N1CCC(n2cnc(-c3ccc(F)cc3)c2-c2ccnc(N)n2)CC1` [SB-223132]: the “%Inh” value came out at 0%.
For the molecule `COc1ccc(Nc2nccc(N3CCC(NC(=O)Nc4ccc5c(c4)OCO5)C3)n2)cc1` (stereo not shown) [GSK1379745], the “%Inh” value worked out at 0%.
Still for that read-out and setting: then `COC(=O)c1cccc(NC(=O)NCCNc2ccnc(Nc3ccc(F)cc3)n2)c1` [GSK1379883], with 0%; and `COc1cc2c(Nc3cccc(NC(=O)c4ccccc4)c3)ncnc2cc1OCCCN1CCOCC1` [GSK223810], with 0%.
On the same count and under the same terms, then `O=C(Nc1ccccc1)Nc1ccc(Oc2ccc3nccn3n2)cc1`, with 0%.
Same read-out and setting: then `Nc1nc(-c2ccccn2)c(-c2ccnc3ccccc23)s1` [GW548057], with 0%; and `Cc1ccc(O)cc1Nc1cc(C(F)(F)F)nc2ccc(-c3ccncc3)cc12` [GW630823], with 15%; and `Fc1cccc(COc2ccc(Nc3ncnc4sc(-c5ccc[nH]5)cc34)cc2Cl)c1` [GW707818], with 7%.
On to `Fc1cccc(COc2ccc(Nc3ncnc4cc[nH]c34)cc2Cl)c1`, for which the “%Inh” value came to 17%.
The same measure, in the same setting: then `Nc1nc(-c2ccc3c(N)n[nH]c3c2)cc(N2CCC[C@@H](C(=O)Nc3ccccc3)C2)n1.O=C(O)C(F)(F)F.O=C(O)C(F)(F)F` [GSK2288359], with 42%; and `O=C(CCO)NCCn1ccc2ncnc(Nc3ccc(Oc4cccc(C(F)(F)F)c4)c(Cl)c3)c21`, with 0%.
Same read-out and setting: the result for `CNc1nccc(-c2c(-c3ccc(F)cc3)ncn2CCCN2CCOCC2)n1` [SB-222516] reads 3%; that for `Cc1ccc(C)c(NC(=O)NCCNc2ccnc(Nc3ccc(F)cc3)n2)c1` [GSK1379878], 0%; that for `CC(C)(C)c1ccc(-n2cnc3c(N)ncnc32)cc1` [SKF-97263], 12%.
On the same count and under the same terms, then `CS(=O)(=O)CCNCc1nc(-c2ccc3ncnc(Nc4ccc(OCc5cccc(F)c5)c(Cl)c4)c3c2)cs1.Cl` [GW583340], with 0%; and `CCCc1ccc(S(=O)(=O)NC2CCN(c3ccnc(Nc4ccc(OC)cc4)n3)C2)cc1` (stereo not shown) [GSK1379737], with 0%.
Turning to `FC(F)(F)c1ccc(-c2nn3ncccc3c2-c2ccnc(Nc3cccc(C(F)(F)F)c3)n2)cc1` [GW828205], the “%Inh” value was found to be 0%.
Same read-out and setting: the result for `Cc1cccc(-c2nc(Nc3ccc4[nH]nnc4c3)c3ccccc3n2)n1` [GW867587] reads 0%; that for `O=C(Nc1ccccc1F)NC1CCN(c2ccnc(Nc3ccc(F)cc3)n2)C1` (stereo not shown) [GSK1379722], 0%.
Still for that read-out and setting: the result for `COc1ccc(NC(=O)Nc2ccc(C)c(-c3ccc(C(=O)Nc4ccncc4)cc3)c2)cc1` [GSK1398475] reads 0%; that for `Clc1ccc(-c2cc(-c3c[nH]nc3-c3ccccn3)ccn2)cc1` [GW681251], 0%.
Take `Clc1cc(Nc2ncnc3cc[nH]c23)ccc1OCc1ccccn1`: the “%Inh” value turned out to be 43%.
The same measure, in the same setting: then `CNc1nccc(-c2c(-c3ccc(F)cc3)ncn2C2CCN(C)CC2)n1` [SB-222903], with 0%; and `c1ccc(-c2ccc3c(-c4ccnc(Nc5ccc6c(c5)OCCO6)n4)cnn3n2)cc1` [GW818941], with 11%.
